Bioassay records: PubChem BioAssay, several laboratories
SARS 3CLpro inh – SARS-CoV 3CLpro protease inhibitors, primary screen, biochemical, quenched FRET. recombinant SARS-CoV 3CLpro, quenched FRET peptide cleavage. Replicase polyprotein 1ab (Severe acute respiratory syndrome coronavirus), P0C6X7. AID 1706, 2009. inhibition, % at 6 µM. 290,000 compounds, 0.14% hits; in the data active = inhibition above about 12%
BioA inh – M. tuberculosis BioA enzyme inhibitors, primary screen, biochemical, plate reader, single point, HTS; 7,8-diaminopelargonic acid synthase BioA (Mycobacterium tuberculosis); purified M. tuberculosis BioA enzyme; inhibition, % at 9.99 µM; 360,000 compounds, 0.096% hits; AID 602481, 2012; in the data active = inhibition above about 40%
Yp Topo-I inh – Yersinia pestis topoisomerase I inhibitors, primary screen, biochemical, cleavage product accumulation, plate reader, single point | DNA topoisomerase I (Yersinia pestis CO92) | AID 504884, 2011 | activity, % at 10 µM | Y. pestis Topo-I cleavage product accumulation | 360,000 compounds, 0.064% hits; in the data active = activity above about 50%, passing the limit was not always enough
BJeLR lethal – MLPCN primary cell-based screen for lethality selective to Ras in HRASV12 cells; BJeLR (HRASV12) viability, CellTiter-Glo ATP luminescence, 48 h; inhibition, % (concentration not given with the values); 300,000 compounds, 0.17% hits; AID 1554, 2009; in the data active = inhibition above about 50%
PfHsp40 rescue – rescue of yeast from PfHsp40 toxicity, primary screen, S. cerevisiae, ATP luminescence; S. cerevisiae expressing PfHsp40, growth rescue; growth rescue, % at 12.5 µM; 340,000 compounds, 0.68% hits; in the data active = growth rescue above about 28%, passing the limit was not always enough;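 note: yeast W303a lacking pdr1 and pdr3 grown in galactose medium; growth measured after three days at 30 °C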
MazF activator – activators of E. coli MazEF toxin-antitoxin RNase, primary screen, biochemical, fluorescence, uHTS | 350,000 compounds, 0.32% hits | activation, % at 20 µM | Endoribonuclease toxin MazF (Escherichia coli (strain K12)), P0AE70 | FAM/BHQ RNA-DNA oligo cleavage fluorescence, 5 h; in the data active = activation above about 50%
Target sequence (P0AE70 whole entry, looked up): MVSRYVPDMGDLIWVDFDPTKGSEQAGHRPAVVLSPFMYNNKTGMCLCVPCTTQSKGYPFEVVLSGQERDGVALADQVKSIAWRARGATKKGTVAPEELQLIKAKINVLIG
A number is an active result; – = inactive; · = no result given; + = active, no number. Most compounds without a hit are left out; they make up all but 1.1% or so of the library.

SMILES	SARS 3CLpro inh	BioA inh	Yp Topo-I inh	BJeLR lethal	PfHsp40 rescue	MazF activator
O=c1c2ccccc2c(C=Nc2ccccc2O)c(O)n1-c1nccs1	–	·	–	–	–	278
CCCN(C)C[C@@H]1Oc2cc(-c3cccc(C#N)c3)ccc2S(=O)(=O)N([C@H](C)CO)C[C@@H]1C	·	–	·	·	·	·
CC(C)C(=O)Nc1ccc2c(c1)C(=O)N(C)[C@H]1CC[C@@H](CC(=O)N[C@H](C)c3ccccc3)O[C@@H]1CO2	·	–	·	·	·	·
CC(C)(C)OC(=O)N1CC=C2C(C#N)=C(N)C(C#N)(C#N)C(c3cccs3)C2C1 (stereo not drawn)	–	–	–	–	–	–
O=C(c1cc2ccccc2o1)N1CCN(c2ccccc2Cl)CC1	–	–	–	–	187	–
C#CCn1c(=NC(=O)c2sc3ccccc3c2Cl)sc2cc(S(N)(=O)=O)ccc21	–	–	–	–	–	63
C[C@@H]1CCCCO[C@H](CN(C)S(=O)(=O)c2cn(C)cn2)[C@@H](C)CN([C@@H](C)CO)C(=O)c2cc(NC(=O)CCCN(C)C)ccc2O1	·	–	·	·	·	·
CCN1C(=O)NC(=O)/C(=C\c2cn(CC(=O)N3CCCC3)c3ccccc23)C1=O	–	–	–	–	–	–
CCCCNc1c(-c2ccc(-c3cccc(Cl)c3)cc2)nc2ccccn12	·	–	–	–	207	–
NS(=O)(=O)c1ccc(CCNc2nc3c(-c4cccc(F)c4)nnn3c3ccccc23)cc1	–	–	–	–	–	109
O=c1c2ccccc2nc(/C=C/c2ccc([N+](=O)[O-])o2)n1-c1ccc(O)cc1	–	·	–	64	–	–
CCOC(=O)c1c2c(n(C)c1COC)C(=O)C(=O)c1ccc(Br)cc1-2	–	·	·	69	·	·
O=C(NCC[C@H]1CC[C@H](NC(=O)c2cccnc2)[C@H](CO)O1)Nc1ccc(C(F)(F)F)cc1	·	–	·	·	·	·
C[C@@H]1CN([C@H](C)CO)C(=O)c2cccc(NC(=O)C3CCCCC3)c2O[C@@H]1CN(C)C(=O)Nc1ccc2c(c1)OCO2	·	–	·	·	·	·
C[C@@H]1CN([C@H](C)CO)S(=O)(=O)c2ccc(C#Cc3ccccc3)cc2O[C@H]1CN(C)C(=O)c1ccccn1	·	–	·	·	·	·
COc1ccccc1OCCNC(=O)c1ccc(Br)cc1	–	–	–	–	168	–
S=C(NCCc1ccc(Cl)cc1)NC1CCCCC1	–	–	–	–	200	–
COC(=O)c1ccc(NC(C(=O)OC)C(C)C)c([N+](=O)[O-])c1 (stereo not drawn)	–	·	–	–	50	–
O=C(/C=C/c1ccc(O)c(O)c1)c1ccccc1O	–	–	–	–	–	–
O=C(C[C@H]1CC[C@@H](NC(=O)c2ccccc2)[C@H](CO)O1)NCCc1ccncc1	·	–	·	·	·	·
C[C@@H]1CN([C@H](C)CO)C(=O)c2cc(C3=CCCC3)cnc2O[C@H]1CN(C)C(=O)c1ccc2c(c1)OCO2	·	–	·	·	·	·
CCCC#Cc1cnc2c(c1)C(=O)N([C@H](C)CO)C[C@H](C)[C@@H](CN(C)C(=O)c1ccccc1)O2	·	–	·	·	·	·
CN1CCN(C(=S)c2ccc(-c3cccc(Cl)c3Cl)o2)CC1	–	–	–	–	–	–
COc1ccccc1CCC(=O)Nc1cccc(S(=O)(=O)N2CCOCC2)c1	–	–	–	–	–	–
Cc1ccc(C(=O)N/C(N)=N/c2nc3ccccc3o2)cc1	–	–	–	–	–	–
SMILES	SARS 3CLpro inh	BioA inh	Yp Topo-I inh	BJeLR lethal	PfHsp40 rescue	MazF activator
CC1(C)OC(c2ccccc2)=C/C(=C/C=C2C(=O)NC(=S)NC2=O)O1	–	·	·	–	·	+
N#CCCn1cc(/C=C(\C#N)c2nc3ccccc3s2)c(-c2ccc(F)cc2)n1	–	–	–	–	–	53
Oc1ccc(N=Nc2ccccc2)o1	–	–	–	–	288	–
COc1[nH]c(/N=C/c2ccccc2)c(C#N)c1C#N	–	·	–	–	–	74
COc1ccc2c(c1)sc(N)[n+]2Cc1cc(C)cc2cccnc12	–	–	–	52	–	–
CO[C@H]1CN(C)C(=O)c2cc(NC(=O)Nc3ccccc3)ccc2OC[C@@H](C)N(C(=O)CC2CC2)C[C@H]1C	·	–	·	·	·	·
